Consider 37 compounds from PubChem BioAssay (NCI).

About 83,000 compounds went through this panel and 20% of them were active in at least one assay; those are over-represented in the sample as a whole.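 The test compound was applied at a single concentration to cells in 96-well plates for 48 hours, and percent growth was recorded.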 Calls of active or inactive are those of the source. Rule for the calls: active = growth percent below 10; inactive = the rest.

This assay has as its system SK-MEL-2 melanoma. In words: NCI-60 one-dose screen, 48 h (100 = growth as untreated, 0 = no growth, -100 = all killed). Conditions: 10 µM unless noted.
As to `COC(=O)[C@@H](C)C[C@H](Cc1ccccc1)NC(=O)c1nc([C@@H](C[C@H](C(C)C)N(C)C(=O)[C@@H](NC(=O)[C@H]2CCCN2C)C(C)C)OC(C)=O)sc1C`, the growth is 36.6% (inactive). Then `CCCCCSC1C2C(=O)C(Br)=CC13CCNc1c(O)c4c5c(c13)=[N+]2CCC=5C=N4` (configuration not stated), with -54.8% (active). Regarding `CC1=C(CCCOC(=O)CN)C2=C(C)C3(CC3)[C@@](C)(O)C(=O)C2=C1`, the growth is 102% (inactive). The result for `COC(=O)CC[C@H](Cc1ccccc1)NC(=O)c1csc([C@@H](C[C@H](C(C)C)N(C)C(=O)[C@@H](NC(=O)[C@H]2CCCCN2C)C(C)C)OC(C)=O)n1` reads 54.1% (inactive); that for `COC(=O)CC12CC(NC(=O)c3csc([C@@H](C[C@H](C(C)C)N(C)C(=O)[C@@H](NC(=O)[C@H]4CCCCN4C)C(C)C)OC(C)=O)n3)(C1)C2`, 51.6% (inactive); that for `O=C1CNC(c2ccccc2)c2cc(Cl)ccc2N1` (configuration not stated), 95.5% (inactive). The result for `CC1(C)N=C(N)N=C(N)N1c1cccc(CCCCc2ccc(Cl)c(S(=O)(=O)F)c2)c1` reads 52.3% (inactive); that for `CC(=O)O[C@H](C[C@H](C(C)C)N(C)C(=O)[C@@H](NC(=O)[C@H]1CCCCN1C)C(C)C)c1nc(C(=O)N[C@@H](Cc2ccccc2)C[C@H](C)C(=O)O)c(C(C)C)s1`, 23.6% (inactive). Then `COC(=O)[C@@H](C)C[C@H](Cc1ccccc1)NC(=O)c1csc(CC[C@H](C(C)C)N(C)C(=O)[C@@H](NC(=O)[C@H]2CCCCN2C)C(C)C)n1`, with 35.7% (inactive).

For the compound `CCOP(=O)(NC[C@H]1O[C@](O)(CO)[C@@H](O)[C@@H]1O)OCC`, the growth is 98.4% (inactive). The result for `COc1cc([C@@H]2c3cc4c(cc3[C@H](OC(C)=O)[C@H]3COC(=O)[C@H]23)OCO4)cc(OC)c1OC` reads 33.2% (inactive).

`COC(=O)[C@@H](C)C[C@H](Cc1cn(C)c2ccccc12)NC(=O)c1csc([C@@H](C[C@H](C(C)C)N(C)C(=O)[C@@H](NC(=O)[C@H]2CCCCN2C)C(C)C)OC(C)=O)n1`: the growth was 39% (inactive).

Consider `CCOC(=O)[C@@H](C)C[C@H](Cc1ccccc1)NC(=O)c1csc([C@@H](C[C@H](C(C)C)N(C)C(=O)[C@@H](NC(=O)[C@H]2CCCCN2C)C(C)(C)C)OC(C)=O)n1`, for which the growth is 1.39% (active). The result for `CC1=C(CCCNS(C)(=O)=O)C2=C(C)C3(CC3)[C@@](C)(O)C(=O)C2=C1` reads -44.7% (active).

Regarding `COC(=O)[C@@H](C)C[C@H](Cc1ccccc1)NC(=O)c1cccc([C@@H](C[C@H](C(C)C)N(C)C(=O)[C@@H](NC(=O)[C@H]2CCCCN2C)C(C)C)OC(C)=O)n1`, the growth was 26.4% (inactive).

`CNC(=O)Oc1ccc(C(C)(C)C)cc1OC(=O)NC`: the growth is 70.7% (inactive). For the compound `CC1(C)C(C(=O)c2cn(CCCCF)c3ccccc23)C1(C)C`, the growth is 86.4% (inactive). As for `CC(=O)O[C@H](C[C@H](C(C)C)N(C)C(=O)[C@@H](NC(=O)[C@H]1CCCCN1C)C(C)C)c1nc(C(=O)NC2CCC(C(=O)O)CC2)cs1` (some centres not stated), the growth was 37.4% (inactive). `CCCC[C@H](NC(=O)[C@H]1CCCN1C)C(=O)N(C)[C@H](C[C@@H](OC(C)=O)c1nc(C(=O)N[C@@H](Cc2ccccc2)C[C@H](C)C(=O)OCC)cs1)C(C)C`: the growth is 52% (inactive). Then `CCOC(=O)[C@@H](C)C[C@H](Cc1ccccc1)NC(=O)c1csc([C@@H](C[C@H](C(C)C)N(C)C(=O)CNC(=O)[C@H]2CCCCN2C)OC(C)=O)n1`, with 28.1% (inactive). As for `COc1ccc([As]=[As]c2ccc(OC)c(NCS(=O)(=O)O)c2)cc1NCS(=O)(=O)O` (configuration not stated), the growth is 23.9% (inactive). For the compound `CC1=C(CCCOC(=O)[C@H](N)CC(C)C)C2=C(C)C3(CC3)[C@@](C)(O)C(=O)C2=C1`, the growth is -15.6% (active). Then `O=[N+]([O-])c1cc(I)cc([N+](=O)[O-])c1`, with 96.8% (inactive); and `CC(=O)OC[C@]1(C)C=C2C(=O)[C@](C)(O)C3(CC3)C(C)=C2[C@H]1OC(=O)N(C)CCN(C)C(=O)OC(C)(C)C`, with -74.3% (active). The result for `CC[C@H](C)[C@H](NC(=O)[C@H]1CCCCN1C)C(=O)N(C)[C@H](CCc1nc(C(=O)N[C@@H](Cc2ccccc2)C[C@H](C)C(=O)OC)cs1)C(C)C` reads 32.7% (inactive); that for `COc1ccc(Nc2ccc([N+](=O)[O-])cc2[N+](=O)[O-])cc1CN(CCCl)CCCl`, 42.9% (inactive). Then `COC(=O)CCc1c[nH]c2ccc(N(CCCl)CCCl)cc12`, with 121% (inactive). In the case of `Nc1c(F)cc(-c2nc3cc(F)ccc3[se]2)cc1F`, the growth was 107% (inactive). Then `COC(=O)[C@@]1(C)CC[C@]2(C)CC[C@]3(C)C4=CC=C5C(=CC(=O)C(O)=C5C)[C@]4(C)CC[C@@]3(C)[C@@H]2C1`, with -87.6% (active).

Turning to `COC(=O)[C@@H](C)C[C@H](Cc1ccccc1)NC(=O)c1nc([C@@H](C[C@H](C(C)C)N(C)C(=O)[C@@H](NC(=O)[C@H]2CCCCN2C)C(C)C)OC(C)=O)sc1C`, the growth is 26.5% (inactive). `CC(=O)O[C@H](C[C@H](C(C)C)N(C)C(=O)[C@@H](NC(=O)[C@H]1CCCN1C)C(C)C)c1nc(C(=O)N[C@@H](Cc2ccccc2)C[C@H](C)C(=O)O)c(C)s1`: the growth is 36.5% (inactive). The result for `CCOC(=O)[C@@H](C)C[C@H](Cc1ccccc1)NC(=O)c1csc([C@@H](C[C@H](C(C)C)N(C)C(=O)[C@H](CCC(C)C)NC(=O)[C@H]2CCCCN2C)OC(C)=O)n1` reads 28.1% (inactive).

For `COC(=O)C12CC(NC(=O)c3csc([C@@H](C[C@H](C(C)C)N(C)C(=O)[C@@H](NC(=O)[C@H]4CCCCN4C)C(C)C)OC(C)=O)n3)(C1)C2`, the growth is 28.5% (inactive).

In the case of `Clc1ccc2nnnn2n1`, the growth was -12.1% (active). The result for `CC[C@H](C)[C@H](NC(=O)[C@H]1CCCCN1C)C(=O)N(C)[C@H](C[C@@H](O)c1nc(C(=O)N[C@@H](Cc2ccccc2)C[C@H](C)C(=O)O)cs1)C(C)C` reads 41.3% (inactive); that for `N#C[S-].[Au+].c1ccc(CN2[CH-]N(Cc3ccccc3)C(c3ccccc3)=C2c2ccccc2)cc1`, -1.84% (active). On to `CCCCCCCCCCCCNC(c1ccccc1)C(O)c1ccccc1` (configuration not stated), for which the growth was 92.8% (inactive).
